Experimental data as given in PubChem BioAssay (NCATS).
Active and inactive are the calls of the source. Calls follow the shape of the dose curve; as a rule, active = well fitted inhibition curve with a large enough effect; inconclusive = small, poorly fitted or top-dose-only effect; inactive = flat fitted curve, though single readings scatter. Where a SMILES comes first, the peptide text is derived from it. Bridges are numbered along the chain shown (N, C = ends). [ ]: non-standard residue; d: D form. The star is where a group is joined. X1 = CCC(C)C(N)C1=NC(C(=O)*)CS1; dOrn = NCCC[C@@H](N)C(=O)O

What follows are compounds tested on Nanoluciferase (engineered Oplophorus gracilirostris luciferase) (assay: Primary Nanoluciferase (NLuc) qHTS assay for identification of artifact compounds. (AID 1845222)). Conditions: NLuc-conditioned medium, Nano-Glo luminescence, 5 min; series mostly up to 54.1 µM; activity, negative = inhibition: at the top concentration.
Source text: PI: Alexander Tropsha Ph.D.
UNC Eshelman School of Pharmacy
University of North Carolina, Chapel Hill, North Carolina
Hits from high-throughput screening (HTS) of chemical libraries are often false positives due to their interference with the assay detection technology. In response to this problem, we generated the largest publicly available library of chemical liabilities and developed a free webtool to predict HTS artifacts, both of which are described herein. More specifically, we generated, curated, and integrated HTS datasets for thiol reactivity, redox activity, and luciferase (firefly and nano) activity. Using these curated datasets, we developed and validated several Quantitative Structure-Interference Relationship (QSIR) models to predict nuisance behavior. […] These models were employed for virtual profiling of the National Center for Advancing Translational Science's (NCATS) in-house library, and 256 compounds for each assay were selected for the experimental validation of nuisance behavior. The BA for these external predictions ranged from 58 to 78% for compounds within the applicability domains of the models. […] The models developed in this study, along with aggregation models previously developed by our group (SCAM Detective) were implemented in "Liability Predictor," an online tool which may be used as part of chemical library design or for triaging HTS hits. Both the models and the curated datasets are publicly available at https://liability.mml.unc.edu/.
SEQUENCE No. (e.g., 1, 2, 3, etc.); […] (e.g., Cells, Incubation, Reagent, etc.); VALUE; DESCRIPTION.
1; Reagent; 2 uL; Nanoluciferase media.
2; Compounds and control; 16 nL; Kalypsis pin tool (Wako USA) equipped with a 1536-well pin head.
4; Reagent; 2 uL; Luciferase enzyme.
6; Detection; Luminescence, ViewLux microplate reader.
NOTES (numbers refer to Sequence numbers above)
1. Medium was collected from the culture flasks of NLuc-expressing S16 cells (80% confluent) prior to cell plating, filtered through a 0.22um filter, and frozen at -20C prior to use. Media was diluted (1:55) and 2 uL was dispensed into all wells of a 1536-well assay plate (solid-bottom white plate; Greiner Bio One, Monroe, NC).
2. A Wako Pin-tool (Wako Automation, Richmond, VA) was used to transfer 16 nL of compounds (consisting of 7-plates in qHTS format, final concentration range 18.3 nM to 114 uM) or control Cilnidipine (final concentration range 623 nM to 80 uM).
3. 15 min. incubation at room temperature protected from light.
4. 2 uL of NLuc substrate (1:100 in Nano-Glo luciferase buffer; Nano-Glo luminescence assay, Promega, Madison, WI) was dispensed for a final assay volume of 4 uL.
5. Plates were centrifuged (121xg, 15 seconds) and incubated for 5 minutes.
6. Samples were read for luminescence on a ViewLux CCD imager (PerkinElmer). Data were normalized to no-enzyme (0% activity) and no-inhibitor (DMSO; 100%) controls and the resulting percent inhibition data were fitted to a 4-parameter Hill equation using NCATS in-house software.
`CCn1c2ccccc2c2cc(CNC)ccc21` was tested, and the Potency was “inactive”.
`COC(=O)C1C(c2ccc(O)cc2)C(C(=O)OC)C1c1ccc(O)cc1` (stereo not given) was tested, and the “activity, negative = inhibition” value was -2.46% (inactive).
For `C/C=C(\C)C(=O)O[C@H]1[C@H](O)[C@]2(COC(C)=O)[C@H](O)C[C@]3(C)C(=CCC4[C@@]5(C)CC[C@H](O[C@@H]6O[C@H](C(=O)O)[C@@H](O[C@@H]7O[C@H](CO)[C@@H](O)[C@H](O)[C@H]7O)[C@H](O)[C@H]6O[C@@H]6O[C@H](CO)[C@@H](O)[C@H](O)[C@H]6O)[C@](C)(CO)C5CC[C@]43C)[C@@H]2CC1(C)C` (stereo not given in full), the activity, negative = inhibition was 4.32% [at 11.6 µM] (inactive).
In the case of `CCC(C)C(N)C1=NC(C(=O)N[C@@H](CC(C)C)C(=O)N[C@H](CCC(=O)O)C(=O)N[C@H](C(=O)N[C@H]2CCCCNC(=O)[C@H](CC(N)=O)NC(=O)[C@@H](CC(=O)O)NC(=O)[C@H](Cc3cnc[nH]3)NC(=O)[C@@H](Cc3ccccc3)NC(=O)[C@H]([C@@H](C)CC)NC(=O)[C@@H](CCCN)NC2=O)[C@@H](C)CC)CS1` (stereo not given in full) (X1-L[dE]IK[dOrn]I[dF]H[dD]N; lactam 4-C), the Potency is reported as “inactive”.
In the case of `CC1=C(CC(=O)O)c2cc(F)ccc2C1=Cc1ccc(S(C)(=O)=O)cc1`, the “activity, negative = inhibition” value is reported as -15.8% (inactive).
For `NCCOCCOCCNC(=O)Cc1ccc(Nc2nc(NCc3ccc(F)cc3)nc(NCC3CCCCC3)n2)cc1`, the “activity, negative = inhibition” value was 2.58% (inactive).
In the case of `C[C@@H]1O[C@@H](O[C@H]2[C@H](O[C@H]3[C@H](O[C@H]4CC[C@@]5(C)C(CC[C@]6(C)C5CC=C5[C@@H]7CC(C)(C(=O)O)C[C@@H](O)[C@]7(C)CC[C@]56C)[C@@]4(C)CO)O[C@H](C(=O)O)[C@@H](O)[C@@H]3O)O[C@H](CO)[C@H](O)[C@@H]2O)[C@H](O)[C@H](O)[C@H]1O` (stereo not given in full), the activity, negative = inhibition is reported as -2.21% [at 11.6 µM] (inactive).
`Cc1cccc(-c2[nH]c(CNc3ccccc3F)nc2-c2ccc3ncnn3c2)n1` was tested, and the “activity, negative = inhibition” value was 0.361% (inactive).
`COc1cc([C@H]2OC[C@@H]3[C@@H](c4ccc(O[C@@H]5O[C@H](CO)[C@@H](O)[C@H](O)[C@H]5O)c(OC)c4)OC[C@]23O)ccc1O` was tested, and the “activity, negative = inhibition” value was 4.59% [at 25.7 µM] (inactive).
For `COc1cc(C[C@H]2COC(=O)[C@@H]2Cc2ccc(O)c(OC)c2)ccc1O`, the “activity, negative = inhibition” value was 0.48% (inactive).
`CCC/C=C/C(=O)O[C@H]1CC(C)(C)CC2[C@]13[C@H](O)O[C@@]21CCC2[C@@]4(C)CC[C@H](O[C@@H]5O[C@H](C(=O)O)[C@@H](O)[C@H](O[C@@H]6O[C@H](CO)[C@H](O)[C@H](O)[C@H]6O[C@@H]6O[C@@H](C)[C@H](O)[C@@H](O)[C@H]6O[C@@H]6OC[C@](O)(CO)[C@H]6O)[C@H]5O[C@@H]5O[C@H](CO)[C@H](O)[C@H](O)[C@H]5O)C(C)(C)C4CC[C@@]2(C)[C@]1(C)C[C@H]3OC(C)=O` (stereo not given in full) was tested, and the activity, negative = inhibition was 4.57% [at 11.6 µM] (inactive).
With `COc1ccc2c(c1O)OC[C@H]1c3ccc(O)cc3O[C@@H]21` the “activity, negative = inhibition” value was -0.726% (inactive).
`Cc1ncc([N+](=O)[O-])n1CC(O)CN1CCOCC1` (stereo not given) was tested, and the “activity, negative = inhibition” value was 0% (inactive).
In the case of `COC1CCCC/C(C)=C/C2C=C(C)C(C)C3C(CC(C)C)NC(=O)C23C(=O)C1` (stereo not given), the “activity, negative = inhibition” value is reported as 2.01% [at 25.7 µM] (inactive).
With `C=C1CCC2C(C)(C)CC(=O)CC2(C)C1CCC(C)CCOC(C)=O` (stereo not given) the “activity, negative = inhibition” value was 1.97% (inactive).
For `C=CC1(C)C=C2C(=O)CC3C(C)(C)CCCC3(C(=O)O)C2(O)CC1` (stereo not given), the “activity, negative = inhibition” value was -2.35% (inactive).
For `C[C@]12CC[C@@H]3c4ccc(O[C@@H]5O[C@H](C(=O)O)[C@@H](O)[C@H](O)[C@H]5O)cc4CC[C@H]3[C@@H]1CCC2=O`, the “activity, negative = inhibition” value was 3.31% (inactive).
For `C[C@@H]1O[C@@H](O[C@H]2[C@H](O[C@H]3CC[C@@]4(C)C(CC[C@]5(C)C4CC=C4C6CC(C)(C)CC[C@]6(C(=O)O[C@@H]6O[C@H](CO[C@@H]7O[C@H](CO)[C@@H](O[C@@H]8O[C@@H](C)[C@H](O)[C@@H](O)[C@H]8O)[C@H](O)[C@H]7O)[C@@H](O)[C@H](O)[C@H]6O)CC[C@]45C)[C@]3(C)CO)OC[C@H](O)[C@@H]2O)[C@H](O)[C@H](O)[C@H]1O` (stereo not given in full), the activity, negative = inhibition was 0.304% [at 11.6 µM] (inactive).
`Nc1nonc1C(=Nc1ccc(F)c(Cl)c1)NO` was tested, and the “activity, negative = inhibition” value was 0.591% (inactive).
For `CC1=CC(=O)C[C@H]2[C@@H]1CC[C@@H](C)[C@]21CO[C@H](c2ccoc2)C1=O`, the “activity, negative = inhibition” value was 0.851% (inactive).
In the case of `COC(=O)C1=CO[C@@H](O[C@@H]2O[C@H](CO[C@@H]3O[C@H](COC(=O)/C=C/c4ccc(O)cc4)[C@@H](O)[C@H](O)[C@H]3O)[C@@H](O)[C@H](O)[C@H]2O)[C@@H]2C(CO)=CC[C@H]12`, the “activity, negative = inhibition” value is reported as 2.88% [at 25.7 µM] (inactive).
In the case of `COC(=O)CC[C@@H](C)[C@H]1CC[C@H]2[C@@H]3CC(=O)[C@H]4C[C@H](OC(C)=O)CC[C@]4(C)[C@H]3CC[C@]12C`, the “activity, negative = inhibition” value is reported as 0% (inactive).
For `Oc1ccc([C@H]2COc3cc(O)ccc3C2)cc1`, the “activity, negative = inhibition” value was 2.24% (inactive).
For `C=C(C)C(=O)O[C@H]1C[C@@](C)(OC(C)=O)[C@@]2(O)CC[C@@](C)(O)[C@H](OC(C)=O)[C@@]23OC(=O)C(COC)=C13`, the “activity, negative = inhibition” value was 3.86% [at 25.7 µM] (inactive).
For `Cc1c(N2C(=O)c3ccc(C(=O)O)cc3C2=O)c(=O)n(-c2ccccc2)n1C`, the “activity, negative = inhibition” value was 4.41% (inactive).
With `NC(=O)[C@H]1CCCCc2c1[nH]c1ccc(Cl)cc21` the “activity, negative = inhibition” value was 0% [at 25.7 µM] (inactive).
`C/C=C/C=C/C=C/C(=O)O[C@@H]1C=C(CO)C(O)(C(=O)O)[C@@]2(C)CCCC(C)(C)[C@H]12` (stereo not given in full) was tested, and the “activity, negative = inhibition” value was -8.09% [at 25.7 µM] (inactive).
In the case of `CC1(C)CC[C@]2(C(=O)O)CC[C@]3(C)C(=CCC4[C@@]5(C)C[C@@H](O)[C@H](O)C(C)(C)C5CC[C@]43C)[C@@H]2[C@@H]1O` (stereo not given in full), the “activity, negative = inhibition” value is reported as 4.12% [at 25.7 µM] (inactive).
For `C=C1CC[C@H]2[C@@](C)(CCC[C@@]2(C)C(=O)O)[C@@H]1CCC(C)CCO` (stereo not given in full), the “activity, negative = inhibition” value was -1.51% (inactive).
For `CC1(C)O[C@@]2(C)CC[C@@H]1C[C@@H]2OC1OC(CO)C(O)C(O)C1O` (stereo not given in full), the “activity, negative = inhibition” value was -4.58% (inactive).
For `CC(C)CC(=O)O[C@@H]1OC=C(CO[C@@H]2O[C@H](CO[C@@H]3O[C@H](CO)[C@@H](O)[C@H](O)[C@H]3O)[C@@H](O)[C@H](O)[C@H]2O)[C@H]2C[C@H](O)[C@@H](CO)[C@@H]12`, the “activity, negative = inhibition” value was 4.3% [at 25.7 µM] (inactive).
In the case of `COc1cc([C@@H]2Oc3c(OC)cc(CCCO)cc3[C@@H]2CO[C@@H]2O[C@H](CO)[C@@H](O)[C@H](O)[C@H]2O)ccc1O`, the “activity, negative = inhibition” value is reported as -2.1% [at 25.7 µM] (inactive).
In the case of `CC[C@H](/C=C/[C@@H](C)[C@H]1CC[C@H]2[C@@H]3CC=C4C[C@@H](O)CC[C@]4(C)[C@H]3CC[C@]12C)C(C)C`, the activity, negative = inhibition is reported as 1.22% [at 6.45 µM] (inactive).
With `C=C1CCC2C(C)(CO[C@@H]3O[C@H](CO)[C@@H](O)[C@H](O)[C@H]3O)C(O)CCC2(C)C1C(=O)CC1=CCOC1=O` (stereo not given in full) the “activity, negative = inhibition” value was 2.23% [at 25.7 µM] (inactive).
For `C=C/C=C/[C@@H]1OC[C@H](/C=C/C=C/C)[C@H]1O`, the “activity, negative = inhibition” value was 2.64% [at 86.2 µM] (inactive).
For `CNC(=O)Nc1ccc(OC)c(NC(=O)NC(=O)c2cc(F)c(F)cc2Cl)c1`, the “activity, negative = inhibition” value was 2.97% (inactive).
`CC(C)(C)NCc1cc(Nc2ccnc3cc(Cl)ccc23)c2c(c1O)CCCC2` was tested, and the activity, negative = inhibition was 1.02% [at 0.464 µM] (inactive).
`C[C@H]1[C@H](C)CC[C@]2(C(=O)O)CC[C@]3(C(=O)O)C(=CCC4[C@@]5(C)CC[C@H](O[C@@H]6O[C@H](C)[C@@H](O)[C@H](O)[C@H]6O)C(C)(C)C5CC[C@]43C)[C@H]12` (stereo not given in full) was tested, and the “activity, negative = inhibition” value was 3.03% [at 25.7 µM] (inactive).
For `COc1ccc(/C=C/C(=O)O[C@@H]2[C@@H](OC(C)=O)[C@@H](OC(C)=O)[C@H](O[C@H]3[C@@H]4C=CO[C@@H](O[C@@H]5O[C@H](CO)[C@@H](O)[C@H](O)[C@H]5O)[C@@H]4[C@@]4(CO)O[C@@H]34)O[C@H]2C)cc1O`, the “activity, negative = inhibition” value was -1.04% [at 25.7 µM] (inactive).
For `O=C(O)C[C@H](O)C[C@H](O)/C=C/c1c(C2CC2)nc2ccccc2c1-c1ccc(F)cc1`, the “activity, negative = inhibition” value was 2.78% (inactive).
